In PubChem BioAssay:
Unmarked numbers belong to inactive results. Active and inactive are the calls of the source.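 Rule for the calls, unless noted: active = inhibition above 50%; inactive = the rest.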

Test: antimalarial activity against Dd2 strain (AID 2302;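 active = growth inhibition above 50% at the single 2 µM test dose, taken to imply half-maximal potency below 2 µM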;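 note: 0% = DMSO untreated growth and 100% = chloroquine plus artemisinin killed control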)
Conditions: P. falciparum Dd2 in RBCs, LDH growth readout, 72 h; at 2 µM; active compounds read high

Compound | growth inhibition
Cc1ccc(C2CCN(CCCCNC(=O)c3ccc(NC(=O)c4ccc(Cl)cc4)cc3)CC2)c(C)c1 | 10%
COC(=O)c1cccc(NC(=O)NC2CCN(c3ccnc(Nc4ccc(F)cc4)n3)C2)c1 (stereo not drawn) | 83% (active)
Cc1nc2ccc3ccc(CN(C)c4ccc(C(=O)N[C@@H](CCC(=O)O)C(=O)O)cc4)cc3c2c(=O)[nH]1 | 27%
COc1ccc2nccc([C@@H](O)CN3CCC(NCc4cc5sccc5nc4C(F)(F)F)CC3)c2c1 | 67% (active)
O=C(Nc1ccc(S(=O)(=O)N2CCOCC2)cc1)c1cc(-c2cc(Cl)ccc2O)n[nH]1 | 59% (active)
COc1ccc(S(=O)(=O)N2CCOCC2)cc1NC(=O)c1cc2ccccc2o1 | -1%
CC1(C)N=C(N)N=C(N)N1OCCc1ccccc1 | 95% (active)
CCOC(=O)NC1=NC(C)(C)N(OCCCOc2cc(Cl)c(Cl)cc2Cl)C(NC(=O)OCC)=N1 | 97% (active)
N#Cc1ccc2[nH]cc(-c3cn4cc(SC5CCCC5)ccc4n3)c2c1 | 21%
COc1ccc(C2CC(=O)C3=C(C2)NC(C)=C(C(=O)OC2CCCC2)C3c2cccc(O)c2)cc1 (stereo not drawn) | 83% (active)
O=C(C=Cc1ccc(Cl)c(Cl)c1)NCCCCCN1CCCC(CCCNC(=O)[C@@H]2C[C@H]2c2ccccc2)C1 (stereo partly drawn) | 5%
O=C(/C=C/c1ccc(Cl)c(Cl)c1)NCCCCCN1CCC(NC(=O)Nc2ccc(F)c(Cl)c2)CC1 | 11%
COc1cc(NC(=O)Nc2ccc([N+](=O)[O-])cc2OC)c(OC)cc1Cl | 6%

Test: HepG2 cytotoxicity, primary screen, cytotoxicity control for P. falciparum antimalarial project, cell-based, ATP luminescence (AID 2303);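 note: 0% = DMSO wells and 100% = digitonin-killed cells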
Conditions: HepG2 viability, 24-48 h, at 10 µM, active compounds read high

Compound | inhibition
O=C(Nc1ccc(Cl)cc1)Nc1cccc(-c2cccc(-c3nc4ccc(F)cc4[nH]3)c2)c1 | 79% (active)
c1cncc(CCNCc2cccc(-c3csc(-c4nc5ccccc5[nH]4)c3)c2)c1 | 26%
COC(=O)c1cccc(NC(=O)NC2CCN(c3ccnc(NCc4ccc(F)cc4)n3)CC2)c1 | 29%
Cc1cc(=O)c(-c2ccc(Oc3cccc(OC(F)(F)F)c3)cc2)c(C)[nH]1 | 13%
COc1ccc(-c2csc(NC(=O)CCC(=O)O)n2)cc1OC | 63% (active)
COc1nc2c(CCN3CC[C@H](NCc4cc(C#N)c5c(c4)CCO5)[C@H](O)C3)ccnc2cc1F | 31%
O=C(/C=C/c1ccc(Cl)c(Cl)c1)NCCCCCN1CCC(CCNC(=O)/C=C/c2ccccc2F)CC1 | 47%
COc1ccc(NC(=O)Nc2ccc(-c3ccncc3)c(C(F)(F)F)c2)cc1N1CCN(C)CC1 | 5%
CCOC(=O)c1cccc(N/C(N)=N/c2nc(C)cc(NCCc3ccccc3)n2)c1 | 21%
CC(C)OC(=O)c1ccc(NC(=O)N[C@@H](Cc2ccc(O)cc2)C(=O)NC2C[C@H]3CC[C@@H](C2)N3Cc2ccccc2)cc1 (stereo partly drawn) | 0%
O=C(Nc1ccc(F)cc1)c1ccc(C(=O)NC2CCN(CC3CCCCC3)CC2)cc1 | 34%
CC(C)C[C@H](NC(=O)c1cc2ccccc2s1)C(=O)N[C@H]1CCN(Cc2ccc(OC[C@@H]3CCCN3C)c(Cl)c2)C1 | 83% (active)
CC(C)Cn1c2ccccc2c2nc3nc(N)nc(N)c3nc21 | 36%
O=C(/C=C/c1ccc(Cl)c(Cl)c1)NCCCCCN1CCC(NC(=O)c2ccc(F)cc2F)CC1 | 17%
CN1CCCN(Cc2cccc(-c3cccc(NC(=O)c4cccc(Cl)c4)c3)c2)CC1 | 17%
Cc1cc(C(=O)NCc2ccc(-c3c(C)noc3C)cc2)n(-c2ccc(Cl)cc2)n1 | -1%
CC(=O)NCCNCc1cccc(C(=O)NCc2cccc(C(F)(F)F)c2)c1 | 1%
CC(=NN=C(N)N)c1ccc2ccc3ccccc3c2c1 | 14%
CCCNC(=O)Nc1cc2cc(-c3cccc(CN4CCCCC4)c3)ccc2n2c(C)nnc12 | 60% (active)
CC(CCc1ccccc1)NCC(O)c1ccc2c3c(cccc13)C(=O)N2C (stereo not drawn) | 37%

Compound | inhibition
Cc1cc2c(cc1C(F)(F)F)N(C(=O)Nc1cc(C(=O)NCCN(C)C)cc(C(F)(F)F)c1)CC2 | 19%
CN1CCN(c2ccnc3ccc(NC(=O)Cc4ccc5ccccc5c4)cc23)CC1 | 6%
N#Cc1ccc(CN2CCC(NC(=O)c3ccc(-c4nnc(-c5cccc6ccccc56)o4)cc3)CC2)cc1 | 37%
COc1cc(Cc2cnc(N)nc2N)cc(OCCCCCC(=O)O)c1OC | -16%
COc1ccc(CNCc2cccc(-c3cccc(-c4nc5ccc(F)cc5[nH]4)c3)c2)cc1 | 18%
CC(=O)Nc1cccc(CN(Cc2ccc(-c3ccc(CNCc4cccnc4)cn3)cc2)C(=O)Cc2cccnc2)c1 | -3%
COc1ccc(NC(=O)Nc2cccc(-c3ccc(-c4nc5c(C)cccc5[nH]4)s3)c2)cc1 | 23%
Cc1ccc(C2CCN(CCCCNC(=O)c3ccc(NC(=O)c4ccc(Cl)cc4)cc3)CC2)c(C)c1 | 23%
COC(=O)c1cccc(NC(=O)NC2CCN(c3ccnc(Nc4ccc(F)cc4)n3)C2)c1 (stereo not drawn) | 5%
Cc1nc2ccc3ccc(CN(C)c4ccc(C(=O)N[C@@H](CCC(=O)O)C(=O)O)cc4)cc3c2c(=O)[nH]1 | 42%
COc1ccc2nccc([C@@H](O)CN3CCC(NCc4cc5sccc5nc4C(F)(F)F)CC3)c2c1 | 22%
O=C(Nc1ccc(S(=O)(=O)N2CCOCC2)cc1)c1cc(-c2cc(Cl)ccc2O)n[nH]1 | 40%
COc1ccc(S(=O)(=O)N2CCOCC2)cc1NC(=O)c1cc2ccccc2o1 | 8%
CC1(C)N=C(N)N=C(N)N1OCCc1ccccc1 | 70% (active)
CCOC(=O)NC1=NC(C)(C)N(OCCCOc2cc(Cl)c(Cl)cc2Cl)C(NC(=O)OCC)=N1 | 63% (active)
N#Cc1ccc2[nH]cc(-c3cn4cc(SC5CCCC5)ccc4n3)c2c1 | 1%
COc1ccc(C2CC(=O)C3=C(C2)NC(C)=C(C(=O)OC2CCCC2)C3c2cccc(O)c2)cc1 (stereo not drawn) | -6%
O=C(C=Cc1ccc(Cl)c(Cl)c1)NCCCCCN1CCCC(CCCNC(=O)[C@@H]2C[C@H]2c2ccccc2)C1 (stereo partly drawn) | 48%
O=C(/C=C/c1ccc(Cl)c(Cl)c1)NCCCCCN1CCC(NC(=O)Nc2ccc(F)c(Cl)c2)CC1 | 98% (active)
COc1cc(NC(=O)Nc2ccc([N+](=O)[O-])cc2OC)c(OC)cc1Cl | 38%
